PABP polyA inh: PABP-poly(A) binding inhibition; calls only at 35 µM; hit rate 1% among 290,000; PABP-poly(A) RNA binding, fluorescence polarization;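 further: calls also rest on retests at 20 µM and on dose response follow-up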
Target sequence (P11940 whole entry, looked up): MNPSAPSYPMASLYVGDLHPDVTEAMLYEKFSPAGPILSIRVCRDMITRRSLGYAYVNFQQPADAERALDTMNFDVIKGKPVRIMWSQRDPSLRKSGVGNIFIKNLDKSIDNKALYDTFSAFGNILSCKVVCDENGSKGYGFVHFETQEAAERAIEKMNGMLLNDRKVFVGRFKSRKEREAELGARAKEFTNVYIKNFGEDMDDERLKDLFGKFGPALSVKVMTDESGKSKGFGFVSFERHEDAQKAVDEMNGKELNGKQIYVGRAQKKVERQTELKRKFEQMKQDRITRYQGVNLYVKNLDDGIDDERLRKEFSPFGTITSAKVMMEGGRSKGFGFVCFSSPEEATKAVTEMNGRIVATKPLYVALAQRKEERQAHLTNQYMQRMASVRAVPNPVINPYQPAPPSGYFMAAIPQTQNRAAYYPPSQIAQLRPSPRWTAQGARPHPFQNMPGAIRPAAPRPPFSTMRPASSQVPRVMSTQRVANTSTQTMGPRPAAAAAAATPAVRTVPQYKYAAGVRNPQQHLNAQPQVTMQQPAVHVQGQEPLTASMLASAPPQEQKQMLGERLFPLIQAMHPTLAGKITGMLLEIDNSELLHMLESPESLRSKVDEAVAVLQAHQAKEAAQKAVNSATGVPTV
PABP1 MLLE inh: blocks PAM2 peptide binding to the PABP1 MLLE domain. AID 588489. P11940. inhibition, % at 20 µM. hit rate 0.36% among 360,000. GST-MLLE / FITC-PAM2 fluorescence polarization; in the data active means inhibition above about 35%, passing the limit was not always enough
eIF4H FP inh: inhibitors of RNA binding by human eIF4H. eIF4H fluorescence polarization binding assay. hit rate 0.94% among 290,000. inhibition, % at 35 µM;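 further: calls also rest on retests at 20 µM and on dose response follow-up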
Efa HMGR inh: E. faecalis class II HMG-CoA reductase inhibition. inhibition, % at 10 µM. AID 1066. purified E. faecalis HMGR, NADPH absorbance 340 nm kinetic. hit rate 0.41% among 190,000;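 active means inhibition above a set limit, the median over all tested compounds plus 3 SD, cut at about 9.5% in these data; inconclusive means no clear call, values can overlap the other calls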;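 further: enzyme runs in reverse so mevalonate oxidation gives rising NADPH absorbance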
PHOSPHO1 block: PHOSPHO1 (human) inhibition. recombinant PHOSPHO1, absorbance phosphatase assay. inhibition, % at 13.3 µM. hit rate 1.1% among 290,000. AID 1565; in the data active means inhibition above about 60%
A number is an active result; - = inactive; ? = inconclusive; . = no result shown; + = active, no number. A selection: hits, their analogues and other compounds. The true share with any hit is near 2.4%. Unless noted, how the calls were made is not given here.

SMILES	PABP polyA inh	PABP1 MLLE inh	eIF4H FP inh	Efa HMGR inh	PHOSPHO1 block
COC(=O)C(C)Oc1ccc(-c2nccc(-c3ccccn3)n2)cc1 (configuration not stated)	-	-	-	.	-
O=C(O)CSc1nc2ccccc2s1	-	-	-	.	-
CCOC(=O)C1(CCc2ccccc2)CCN(C(=O)CCn2cncn2)CC1	-	-	-	-	-
CC(=O)c1cc2c(cc1N/C(=N/S(=O)(=O)c1ccccc1)c1ccc(Cl)cc1)OCO2	-	-	-	13	-
CC1=CC(=O)C2(C)C(C)=C(C)C12C (configuration not stated)	.	-	.	.	.
Cc1ccccc1OC(=O)n1c(=S)oc2cc(Cl)ccc21	-	-	-	-	103
CCC(C)NC(=O)CCn1c(-c2ccc(F)cc2)cc(C(C)=O)c1C (configuration not stated)	-	-	-	9.7	-
C=CCN1C(=O)/C(=C2/Sc3ccccc3N2CCCS(=O)(=O)O)SC1=S	-	41.4	-	-	-
CC(=O)N1C(=O)/C(=C2\SC(=S)N(c3c(C)n(C)n(-c4ccccc4)c3=O)C2=O)c2ccccc21	-	47	-	-	-
CN(C)c1ccc(CC(=O)N2CCCC(c3cc(C(=O)Nc4ccc5c(c4)OCO5)no3)C2)cc1 (configuration not stated)	.	-	.	.	.
COc1ccccc1N1CCN(S(=O)(=O)c2cc(-c3cc(C)no3)ccc2C(C)C)CC1	-	-	-	.	-
Cc1ccc(NC(=O)c2ncn(CCCNCC3CCCO3)n2)cc1C (configuration not stated)	.	-	.	.	.
O=C(CSc1nc2ccccc2s1)c1cc2ccccc2o1	+	-	60	-	-
Oc1ccc(O)c(-c2cnns2)c1	-	-	-	-	-
O=[N+]([O-])c1cc(-c2ccc(C(=S)N3CCOCC3)o2)ccc1Cl	-	-	-	-	61
COc1ccc(OCCN2CCC(C(=O)NC(c3ccsc3)c3ccccc3C)CC2)cc1 (configuration not stated)	.	-	.	.	.
Oc1ccc(-c2nc(=S)[nH][nH]2)cc1	-	-	-	-	-
Cc1ccc(C23CC4CC(CC(NC(=O)NCCN(C)C)(C4)C2)C3)cc1	-	-	-	-	-
COC(=O)c1ccc(CC(=O)c2ccc(O)cc2O)o1	-	-	-	-	63.7
CCNCc1ccccc1OCc1ccccc1	-	-	-	-	69
Cc1cccc(C)c1NC(=O)CS(=O)CC(=O)NCCCc1ccccc1 (configuration not stated)	+	-	92	-	-
COc1ccc(OC)c(S(=O)(=O)NC(=O)C2(C)CCN2C(=O)CC2CCCC2)c1 (configuration not stated)	.	-	.	.	.
CC1(C)Cc2c(cnn2-c2ccc(F)cc2)C(NC(=O)c2cnccn2)C1 (configuration not stated)	-	-	-	.	-
O=C(N/N=C/c1cc([N+](=O)[O-])ccc1O)C12CC3CC(CC(C3)C1)C2	-	-	-	13	-
COC(=O)C(C#N)c1nc2ccccc2nc1N1CCN(Cc2ccc3c(c2)OCO3)CC1 (configuration not stated)	-	.	-	.	-
SMILES	PABP polyA inh	PABP1 MLLE inh	eIF4H FP inh	Efa HMGR inh	PHOSPHO1 block
Cc1ccc(-n2nnnc2SCC(=O)c2cc(C)n(-c3cc(C)on3)c2C)c(C)c1	-	-	-	-	75.4
Nc1ccc(/C=C/C(=O)c2ccco2)cc1	+	-	54	-	-
COCC(C)n1c(C)cc(C(=O)CSc2nnc(N)s2)c1C (configuration not stated)	-	-	-	-	99
O=C(O)Cc1c[nH]c2cccc(O)c12	+	-	88	-	-
COc1ccc(-c2n[nH]c(=S)n2-c2cc(OC)ccc2OC)cc1	-	-	-	.	-
O=C(/C=C/c1ccco1)c1cccnc1	+	-	56	.	-
Cc1cccc(NC(=O)CN(C)C(C)C(=O)Nc2ccc(S(=O)(=O)N3CCCC3)cc2)c1C (configuration not stated)	.	-	.	.	.
COc1cc(NC(=O)c2cc3ccccc3cc2O)c(OC)cc1Cl	-	-	-	.	-
COC(=O)c1cc(Br)c(N)cc1OC	-	-	-	-	61
COc1ccc2c(=O)c3c(=O)n(Cc4ccco4)c(-c4ccco4)nc3oc2c1	+	-	86.0	-	-
COc1ccc(C(=O)NCc2ccccc2CN2CCCC2)cc1S(=O)(=O)N1CCOCC1	.	-	.	.	.
CC(=O)Nc1cccc(-c2nc3ccccc3s2)c1	-	-	-	-	-
O=C(NCC1CCCN(C(=O)c2cscn2)C1)c1ccc(-c2ccccc2)cc1 (configuration not stated)	-	-	-	-	-
Cc1ccc(Nc2nc(N)c3ccccc3n2)cc1C	-	-	-	.	-
O=c1nc(Nc2ccccc2)sc2ccc([N+](=O)[O-])cc12	-	-	-	-	-
Oc1ccc(/C=N/Nc2cccc3cccnc23)c(O)c1	-	-	-	-	-
Clc1ccc(-c2ccc(-c3nn4c(-c5ccco5)nnc4s3)o2)cc1	.	-	.	.	.
CS(=O)(=O)c1ccc(-c2cn3cc(C(=O)O)ccc3n2)cc1	-	-	-	-	61
N#Cc1c(NCCN)nc(NCc2ccccc2)c2c1CCN(Cc1ccccc1)C2	+	-	62	.	-
O=C(Nc1ccccc1)n1cc(-c2ccccn2)c(N2CCOCC2)n1	-	-	-	-	-
CN(C)CCCn1c2c(c(SCC(=O)Nc3ccc4c(c3)OCCO4)nc1=O)CCC2	.	-	.	.	.
Oc1ccccc1OCc1nc2ccccc2s1	-	-	-	-	-
COc1ccc(C(=O)Nc2ccc3nc4n(c(=O)c3c2)CCCC4)cc1[N+](=O)[O-]	+	.	-	-	-
CCOc1ccc(C(=O)N2CCC3(CC2)NCCc2[nH]cnc23)cc1OCC	-	-	-	.	-
COc1ccc(-c2nc3oc4cc(OC)ccc4c(=O)c3c(=O)n2Cc2ccco2)cc1	-	-	-	-	-
SMILES	PABP polyA inh	PABP1 MLLE inh	eIF4H FP inh	Efa HMGR inh	PHOSPHO1 block
CCCC[n+]1c2ccccc2cc2ccccc21	+	-	-	.	-
CCOC(=O)CSc1nc2c(c(=O)[nH]c(=O)n2C)n1CCc1ccccc1	-	-	-	-	-
CCSc1nc(N)c(C#N)c(-c2ccccc2Cl)c1C#N	-	-	-	-	-
CCN1CCc2nc3sc(C(=O)N4CCc5ccccc5C4)c(N)c3cc2C1	+	-	98	.	-
Cc1ccc(-n2c(C)cc(C(=O)CSc3nncs3)c2C)cc1	-	-	-	-	89
O=C(NN1CC(C(=O)OCc2ccc(Cl)cc2Cl)CC1=O)c1ccccc1 (configuration not stated)	-	-	-	.	61.0
COc1ccccc1NC(=O)N(C)C[C@@H]1OCc2cnnn2CCCC(=O)N([C@H](C)CO)C[C@H]1C	.	-	.	.	.
CN(Cc1ccccc1)C(=O)COC(=O)CCN1C(=O)C2CC=CCC2C1=O (configuration not stated)	.	-	.	.	.
CCCCC1=CC2=CC(=O)C(C)(OC(=O)CC)C(=O)C2=CN1Cc1ccco1 (configuration not stated)	+	-	70	.	-
CCOC(=O)/C(=N\Nc1ccc(OC)cc1)c1csc(Nc2ccccc2)n1	-	-	-	-	89.9
CCN1CCCC1CNC(=O)c1cc(COc2ccc(C)c(C)c2)on1 (configuration not stated)	-	-	-	.	-
COc1ccccc1C(=O)NC(=S)N1CCc2ccccc21	-	-	-	-	-
CN1CCN(C(=O)C2=C[C@@H](C3CC3)C[C@@H](OCc3ccc(CO)cc3)O2)CC1	-	-	-	9.8	-
O=C(O)c1ccc2c(c1)CCC2	+	-	3.3	-	-
COc1cc2[nH]c(=S)n(Cc3ccco3)c(=O)c2cc1OC	+	-	52.3	-	68.6
CC(=O)C(Sc1nccc(-c2cccs2)n1)C(C)=O	-	36	-	-	-
COc1ccc(C(=O)CCC(C)(C)[N+](=O)[O-])cc1	-	-	-	11.9	-
COc1cccc(NC(=O)c2ccc(-c3ccc([N+](=O)[O-])cc3)o2)c1	+	-	-	-	-

Source: PubChem
